Source: PubChem BioAssay AID485344 (National Center for Advancing Translational Sciences (NCATS), 2010)
Hit rate of the full screen: of about 340,000 compounds, about 6,900 (2%) were called active. Rule as the data show it: active = inhibition above about 30%; inactive = below that, where a call was filed. What follows is part of a selection rich in actives, with near analogues and random picks from the rest.

Molecular target: D(2) dopamine receptor (Homo sapiens) (UniProt P14416)
Assay: HTS Assay for Allosteric Antagonists of the Human D2 Dopamine Receptor: Primary Screen for Antagonists; also: 0% is about no effect
Settings: HEK293 TREx D2 cells, calcium flux, dopamine EC80; at 10 µM; stronger effect = higher value
Summary of the method: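 Tetracycline-induced HEK293 T-REx cells expressing D2 force-coupled to calcium signalling were dye-loaded, exposed to compound for 180 s, then challenged with an EC80 of dopamine; calcium flux was followed kinetically for a further 180 s.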

D(2) dopamine receptor (Homo sapiens), sequence (P14416 whole entry, looked up): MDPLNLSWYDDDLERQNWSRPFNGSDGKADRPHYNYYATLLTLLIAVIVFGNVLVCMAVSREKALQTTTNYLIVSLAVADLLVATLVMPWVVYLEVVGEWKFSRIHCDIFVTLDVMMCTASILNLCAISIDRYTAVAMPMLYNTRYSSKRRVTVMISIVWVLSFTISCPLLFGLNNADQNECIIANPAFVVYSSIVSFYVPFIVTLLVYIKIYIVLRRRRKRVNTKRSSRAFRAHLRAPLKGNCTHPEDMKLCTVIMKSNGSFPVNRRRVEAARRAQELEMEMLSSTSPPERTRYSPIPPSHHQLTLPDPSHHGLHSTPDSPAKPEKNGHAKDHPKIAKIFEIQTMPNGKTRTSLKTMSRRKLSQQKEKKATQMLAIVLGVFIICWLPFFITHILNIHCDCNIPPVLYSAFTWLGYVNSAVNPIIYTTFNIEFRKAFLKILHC

SMILES	inhibition
COCC(=O)Nc1c(C(=O)N2CCCC2)oc2ccccc12	-20% (inactive)
O=C(COC(=O)c1ncc(Cl)c(Cl)c1Cl)NCc1ccccc1	6.01% (inactive)
CNC(=O)NC(=O)C(C)N1CCN(C/C=C/c2ccccc2)CC1 (configuration not stated)	33.5% (active)
CN(C)CCn1c2c(c(SCC(=O)NCc3ccccc3)nc1=O)CCC2	-8.18% (inactive)
Cc1cc(C(=O)N/N=C/c2ccccc2[N+](=O)[O-])c(C)o1	2.69% (inactive)
O=C(CCS(=O)(=O)c1cccc2nsnc12)N1CCN(c2ccccc2F)CC1	-8.03% (inactive)
OCC1(CCOc2ccccc2)CCN(Cc2cn[nH]c2-c2ccccc2)CC1	-12.6% (inactive)
CC1CCCCC12NC(=O)N(CC(=O)OCC(=O)NCc1ccc(F)cc1)C2=O (configuration not stated)	-29.1% (inactive)
CC(C)(C)Nc1c(N)c(=O)oc2ccccc12	33.7% (active)
O=C(CCC1CCCN(C(=O)Cc2ccc(F)cc2)C1)N1CCN(c2ccccn2)CC1 (configuration not stated)	-9.86% (inactive)
CCO[C@H]1OC(C(=O)N2CCCCCCC2)=C[C@@H](c2ccc(C(F)(F)F)cc2)[C@@H]1CCCO	30.3% (active)
NC(=O)NC(=O)C(OC(=O)CCNS(=O)(=O)c1ccccc1)c1ccccc1 (configuration not stated)	12.6% (inactive)
CC1CC(=O)Nc2ccccc2N1C(=O)COc1ccc2cc(Br)ccc2c1 (configuration not stated)	-5.97% (inactive)
COc1ccc(N2CC(NS(=O)(=O)c3ccc4ccccc4c3)CC2=O)cc1 (configuration not stated)	17.1% (inactive)
Cc1cc(C(=O)OCC(=O)Nc2ccccc2Cl)c(C)o1	3.84% (inactive)
O=S(=O)(Nc1cccc(-n2cnnn2)c1)c1cnc(Cl)c(Cl)c1	34.6% (active)
CCOC(=O)C1CCCN(C(=O)COc2ccc(N(C)S(=O)(=O)c3ccc(C)cc3)cc2)C1 (configuration not stated)	15.8% (inactive)
Cn1c(=O)c(=O)n(C)c2cc(S(=O)(=O)NCCN3CCN(c4ccccc4F)CC3)ccc21	42.8% (active)
COc1ccccc1N1CC(C(=O)NCCN2C(=O)S/C(=C\c3cccnc3)C2=O)CC1=O (configuration not stated)	4.67% (inactive)

SMILES	inhibition
Cc1ccc(N(CC(O)CN2CCCC2)S(=O)(=O)c2ccccc2)cc1 (configuration not stated)	-18.8% (inactive)
CCOc1ccc(NC(=O)CN(C)C(=O)CCSc2ccc(F)cc2)cc1OCC	-8.24% (inactive)
CCOC(=O)c1ccc(NC(=O)C2CC(=O)N(c3ccc4c(c3)OCCO4)C2)cc1 (configuration not stated)	6.09% (inactive)
Cc1cc(F)ccc1S(=O)(=O)Nc1ccc(C(=O)N(C)Cc2ccco2)cc1	2.47% (inactive)
CS(=O)(=O)N(CC(=O)N1CCCCCC1)c1cccc(Cl)c1Cl	-0.797% (inactive)
COc1ccc(CN2CC(C(=O)NC3CCCCC3)CC2=O)cc1 (configuration not stated)	9.38% (inactive)
Cc1ccc(CN2CCCOCCS2(=O)=O)cc1	-5.42% (inactive)
C#CCOCCOCCOCCNc1nc(N2CCN(C(=O)Cn3cc(CCCCN)nn3)CC2)nc(N2CCN(C(=O)[C@H](CCCCN)n3cc(CCC(=O)O)nn3)CC2)n1	-10.9% (inactive)
CCOC(=O)COc1ccc(Cl)cc1C1NC(=O)NC(C)=C1C(C)=O (configuration not stated)	30.8% (active)
O=C(CN1CCN(c2ccccc2O)CC1)NC(=O)NCc1ccccc1	-6.15% (inactive)
N#CCc1ccc(OC(=O)c2cccnc2)cc1	0.882% (inactive)
NS(=O)(=O)c1ccc(-c2ccc(/C=C3\SC(=O)NC3=O)o2)cc1	47.3% (active)
O=C(COC(=O)/C=C/c1ccc(OC(F)F)cc1)NC1CCCCC1	-18.9% (inactive)
COc1ccc([C@H]2CC(=O)C=C(c3ccc(OC(F)(F)F)cc3)C2)cc1OC	10.4% (inactive)
O=C(Nc1ccccc1)Nc1nc2ccccc2s1	38.1% (active)
O=C(CCCN1C(=O)/C(=C\c2ccccc2)SC1=S)Nc1ccccc1O	-8.37% (inactive)
Cc1ccc(S(=O)(=O)N2[C@@H](c3cccc(Cl)c3)C(C(=O)O)=CC[C@H]2c2ccc(Cl)c(Cl)c2)cc1	-1.92% (inactive)
O=C(NCCC1CCCCN1S(=O)(=O)c1ccc(Cl)cc1)C(=O)NCc1ccco1 (configuration not stated)	-13.3% (inactive)
COc1ccc(-c2cc(=O)c3c(O)cc(O[C@@H]4O[C@H](CO[C@@H]5O[C@@H](C)[C@H](O)[C@@H](O)[C@H]5O)[C@@H](O)[C@H](O)[C@H]4O)cc3o2)cc1O	3.3% (inactive)

SMILES	inhibition
CCN(CC(=O)N1CCCC1)S(=O)(=O)c1ccc(F)cc1	21.3% (inactive)
COc1cc([N+](=O)[O-])ccc1NC(=O)COC(=O)CCOc1ccc(C)cc1	-25.8% (inactive)
Cc1ccc(Nc2nnc(SC(C)C(=O)NC3CC3)s2)cc1 (configuration not stated)	-31.5% (inactive)
O=C(CCNC(=O)c1ccc(Br)cc1)NCCCc1ccccc1	34.2% (active)
CCN(CC)CCNC(=O)CCCCCn1c(=O)[nH]c2cc(C(=O)OC)ccc2c1=O	-2.71% (inactive)
O=C(CN1CCN(c2ccc(O)cc2)CC1)Nc1cc(S(=O)(=O)N2CCOCC2)ccc1Cl	-10.8% (inactive)
CN(c1cccc(NC(=O)Nc2ccc(Cl)cc2)c1)S(C)(=O)=O	4.52% (inactive)
Cc1cc(=O)oc2cc(OCCC[n+]3ccccc3)ccc12	13.4% (inactive)
N#C[C@]1(S(=O)(=O)c2ccccc2)C[C@@H]2ON=C(c3cccc(Br)c3)[C@@H]2C1	41.5% (active)
COc1ccccc1CC(=O)Nc1ccc(S(=O)(=O)N2CCCC2)cc1	39.2% (active)
CN(CC(=O)NCC(c1ccccc1)N1CCCC1)S(=O)(=O)c1ccc(Cl)cc1 (configuration not stated)	11.7% (inactive)
O=C(C(NS(=O)(=O)c1cccc2nsnc12)c1ccccc1)N1CCN(c2ccccc2)CC1 (configuration not stated)	1.2% (inactive)
N#CCCCn1c(O)c(N=NC(=O)C(O)c2ccccc2)c2ccccc21 (configuration not stated)	38.5% (active)
Cc1ccc(OCCC(=O)Nc2ccc(S(=O)(=O)Nc3nccs3)cc2)cc1	23.7% (inactive)
Cc1ccccc1C(=O)NC(=S)Nc1ccc(N2CCN(C(=O)c3ccccc3)CC2)cc1	-1.88% (inactive)
CSCCC(NC(=O)c1ccccc1)C(=O)N1CCCCCCC1 (configuration not stated)	-18.4% (inactive)
O=S(=O)(NCCCN1CCOCC1)c1ccc(F)c(Cl)c1	26.5% (inactive)
Cc1ccc(C)c(S(=O)(=O)Nc2cccc(-n3cnnn3)c2)c1	4.04% (inactive)
COc1cccc(N2CC(C(=O)Nc3c(C)cccc3C)CC2=O)c1 (configuration not stated)	-21.9% (inactive)
